About 83,000 compounds went through this panel and 20% of them were active in at least one assay; those are over-represented in the sample as a whole.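 A percent growth of 40 corresponds to 60% growth inhibition; 0 means no net growth; -100 means all cells died. Active threshold: below 10.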 Unmarked numbers belong to inactive results.
Each compound was assayed on MALME-3M melanoma (assay: NCI-60 one-dose screen, 48 h (100 = growth as untreated, 0 = no growth, -100 = all killed)). Settings: 10 µM unless noted.

Structure (SMILES) | growth [%]
COc1cc(C(=O)/C=C/c2cc(-c3ccc4c(c3)OCO4)n[nH]2)cc(OC)c1OC | 68.5
O=C(/C=C\c1ccc2c(c1)OCO2)/C=C/c1ccc2c(c1)OCO2 | 98.2
COc1cc(-c2cc(-c3nc4cc(Cl)c(Cl)cc4[nH]3)[nH]n2)cc(OC)c1OC | 46.4
COC1=C(Br)C(=O)C(OC)=C(Br)C1=O | 102
COc1ccc2c(c1)C/C(=C\c1cc(-c3ccc4c(c3)OCO4)n[nH]1)C2=O | 112
CC(C)(C)c1ccc(OP(=S)(N/N=C/c2ccccc2O)Oc2ccc(C(C)(C)C)cc2)cc1 | 86.8
OCC12CCCC(CO)(COC1)C2O (configuration not stated) | 114
COc1ccc(-c2cc(/C=C/C(=O)c3ccc(N)cc3)[nH]n2)cc1 | 54.3
O=c1c(CNc2ccc(S(=O)(=O)Nc3ncccn3)cc2)coc2ccccc12 | 94
NC(Cc1ccc(O)cc1)C(=O)N/N=C/c1ccccc1O (configuration not stated) | 80.2
COc1ccc2c(c1)C/C(=C\c1cc(-c3cc(OC)c(OC)c(OC)c3)n[nH]1)C2=O | 108
O=c1c(CNc2ccc(S(=O)(=O)Nc3nccs3)cc2)coc2ccccc12 | 99.7
Nc1c(C(=O)Nc2cccc(Cl)c2)sc2ncc(Cl)cc12 | 69.8
CCN(CC)CCCCCNc1cc(OC(=O)c2ccccc2)cc2cccnc12 | 95.3
Fc1ccc2nc(-c3cc(-c4ccc5c(c4)OCO5)n[nH]3)[nH]c2c1 | 57.7
C#Cc1cc2c(N)c(C(=O)c3cc(OC)c(OC)c(OC)c3)[nH]c2cc1OC | 25.7
Cc1cc(Cl)c2c(N(C)C)cccc2n1 | 87.2
COc1ccc(/C=C2\N=C(c3ccccc3)N(c3cc(OC)c(OC)cc3C(=O)N3N=C(C)CC3=O)C2=O)cc1 | 126
COc1ccc2nc(-c3c(-c4ccccc4)nc4ncccn34)[nH]c2c1 | 112
O=C1C=C(C(O)c2ccc(O)cc2)C(=O)c2ccccc21 (configuration not stated) | 95.6
Cc1ccc(-c2nc3ccc(Cl)cc3c(=O)n2N2C(=O)CSC2c2ccccc2Cl)cc1 (configuration not stated) | 65.8
NS(=O)(=O)c1ccc(CCNC(=O)/C=C/c2ccc(Cl)cc2)cc1 | 90.4

Reference: PubChem BioAssay (NCI)
